Here are results for 40 molecules from PubChem BioAssay (NCI).

This is part of a sample that, as a whole, favours compounds with a hit. Of some 83,000 tested, about 20% had one in any assay.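 Results are percent growth after 48 hours of single-concentration exposure. 100 means growth as in untreated cells, lower positive values show inhibition; negative values down to -100 show cell death.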 Unmarked numbers belong to inactive results. Activity calls are given as the source filed them. Rule for the calls: active = growth percent below 10; inactive = the rest.

One assay concerns SW-620 colon. In words: NCI-60 one-dose screen, 48 h (100 = growth as untreated, 0 = no growth, -100 = all killed). The conditions noted are these: 10 µM unless noted.
Take `O=C1[C@@H]2Cc3c([nH]c4ccccc34)[C@H](c3ccc(Br)cc3)N2C(=O)CN1C1CCN(Cc2c(Cl)cccc2Cl)CC1`: the growth is 92.7%.
The same measure, in the same setting: under `O=C1/C(=C/C=C/c2ccco2)SC(=S)N1Cc1ccccc1` stands 94.2%; under `N#C/C(=N\Nc1ccc(F)cc1)C(=O)Nc1cc(-c2ccccc2)nn1-c1ccccc1`, 17.5%.
The same measure, in the same setting: in the case of `N#Cc1c(-c2cccs2)cc(-c2cnccn2)nc1SCC(=O)N/N=C/c1ccc(Cl)cc1` it was 93.1%.
The same measure, in the same setting: in the case of `COc1ccc(OC)c(NC(=O)CCCCCCNC(=O)C(O)(O)C(F)(F)F)c1` it was 6.62% (active); in that of `C/C(=N/N)c1nnn(-c2ccc(Br)cc2)c1C`, 105%.
In the case of `CC(C)NC(=O)c1cc(-c2ccc(NC(=O)Nc3ccc(F)c(C(F)(F)F)c3)cc2)nc2cccnc12`, the growth is 106%.
Still for that read-out and setting: under `COc1cc(C(C)=C(c2ccc(OCCN(C)C)cc2)c2ccc(OCCN(C)C)cc2)ccc1F` stands 104%.
For the molecule `CN1CCN(CC#CCn2c3c(c4ccccc42)C[C@]2(C)[C@H]4CC=C5[C@@H]6CC(C)(C)CC[C@]6(C(=O)N6CCOCC6)CC[C@@]5(C)[C@]4(C)CC[C@H]2C3(C)C)CC1`, the growth was 11.6%.
Still for that read-out and setting: under `O=S(=O)(NCCCNc1nccc(-c2[nH]c(-c3ccccc3)nc2-c2ccc(F)c(O)c2)n1)c1ccccc1` stands 133%; under `COc1ccc(Cn2cc(C#N)c(N)c2C(C)=O)cc1`, 111%; under `CC(Nc1ncnc2ccc(-c3cnc4cnccn34)cc12)c1ccccc1` (stereo unspecified), 85.7%.
For `CN1CCN(Cc2ccc(/C=N/Nc3ccnc4cc(Cl)ccc34)cc2)CC1`, the growth was 69.9%.
Still for that read-out and setting: in the case of `N#Cc1c(-c2cccs2)cc(-c2cnccn2)nc1SCC(=O)N/N=C/c1cccs1` it was 43.2%; in that of `CCCCCCN1C=C/C(=C\C(=O)n2ccc3ccccc32)c2ccccc21`, 79.2%; in that of `Cn1cc(-c2nnc(N)nc2-c2c[nH]c3ccc(F)cc23)c2cc(Br)ccc21`, 20.4%.
For `CNC(=O)c1cc(-c2ccc(NC(=S)Nc3cccc(C(F)(F)F)c3)cc2)nc2cccnc12`, the growth is 96.8%.
Consider `NC(N)=NS(=O)(=O)c1ccc(N=Nc2c(N)nn(-c3ccc([N+](=O)[O-])cc3[N+](=O)[O-])c2N)cc1`, for which the growth is 101%.
On to `O=C(/C=C/c1cccc(F)c1)c1cccc(OCCCOc2cccc(C(=O)/C=C/c3cccc(F)c3)c2)c1`, for which the growth was 14.3%.
Still for that read-out and setting: in the case of `NC(=O)n1c(=O)n(-c2cccc(C(F)(F)F)c2)c(=O)c2cc(-c3ccc(F)cc3F)ccc21` it was 14.1%; in that of `COC(=O)c1cccc(NC2=CC(=O)C(C)=C(C)C2=O)c1`, 104%.

The test system of the next assay is MCF7 breast. The description is as above. The following applies: 10 µM unless noted.
For `O=C1[C@@H]2Cc3c([nH]c4ccccc34)[C@H](c3ccc(Br)cc3)N2C(=O)CN1C1CCN(Cc2c(Cl)cccc2Cl)CC1`, the growth is 68.3%.
Same read-out and setting: under `O=C1/C(=C/C=C/c2ccco2)SC(=S)N1Cc1ccccc1` stands 28.4%.
As for `O=C(COc1ccc(/C=C2\C(=O)Nc3ccc(Cl)cc32)cc1)Nc1ccc(Cl)cc1`, the growth is 56.3%.
For `N#C/C(=N\Nc1ccc(F)cc1)C(=O)Nc1cc(-c2ccccc2)nn1-c1ccccc1`, the growth was 0.117% (active).
Same read-out and setting: in the case of `Clc1ccc2c(N/N=C/c3c[nH]c4ccccc34)ccnc2c1` it was -72% (active); in that of `CN1CCN(Cc2ccc(NC(=O)c3cncc(C#Cc4cnc5ccc(NCCO)nn45)c3)cc2C(F)(F)F)CC1`, -43.5% (active).
Same read-out and setting: in the case of `C#CCOc1ccc(/C=N/Nc2nc(-c3ccc(OC)cc3)cs2)cc1` it was 69.8%; in that of `Cc1ccc(/C(N)=N/C(N)=N/c2nc3ccccc3s2)cc1`, 74%.
In the case of `CC(=O)Nc1cc(N2CCOCC2)c2nc(NC(=O)c3[nH]c(C)c(Cl)c3Cl)sc2c1`, the growth was 67.1%.
Still for that read-out and setting: under `CN(C)c1ccc(/C=N/Nc2nc(N/N=C/c3ccc(N(C)C)cc3)nc(N3CCCCC3)n2)cc1` stands 31.1%; under `N#Cc1c(-c2cccs2)cc(-c2cnccn2)nc1SCC(=O)N/N=C/c1ccc(Cl)cc1`, 84.6%.
Same read-out and setting: in the case of `COc1ccc(OC)c(NC(=O)CCCCCCNC(=O)C(O)(O)C(F)(F)F)c1` it was 36.9%; in that of `C/C(=N/N)c1nnn(-c2ccc(Br)cc2)c1C`, 77.6%; in that of `CC(C)NC(=O)c1cc(-c2ccc(NC(=O)Nc3ccc(F)c(C(F)(F)F)c3)cc2)nc2cccnc12`, 91.8%.
The same measure, in the same setting: under `COc1cc(C(C)=C(c2ccc(OCCN(C)C)cc2)c2ccc(OCCN(C)C)cc2)ccc1F` stands 93.8%.
`CN1CCN(CC#CCn2c3c(c4ccccc42)C[C@]2(C)[C@H]4CC=C5[C@@H]6CC(C)(C)CC[C@]6(C(=O)N6CCOCC6)CC[C@@]5(C)[C@]4(C)CC[C@H]2C3(C)C)CC1`: the growth was -3.42% (active).
With `COc1cc(/C=C2/C(=O)Nc3ccc(Cl)cc32)ccc1OCc1ccc(Cl)cc1`, the growth was 49%.
`Cc1[nH]c(C(=O)Nc2ccccc2OCc2cccc(C(=O)NC3CCCNC3)c2)c(Cl)c1Cl` (stereo unspecified): the growth is -77.8% (active).
The same measure, in the same setting: in the case of `O=S(=O)(NCCCNc1nccc(-c2[nH]c(-c3ccccc3)nc2-c2ccc(F)c(O)c2)n1)c1ccccc1` it was 94.9%.
Same read-out and setting: under `COc1ccc(Cn2cc(C#N)c(N)c2C(C)=O)cc1` stands 90.4%; under `CC(Nc1ncnc2ccc(-c3cnc4cnccn34)cc12)c1ccccc1` (stereo unspecified), 33.5%.
The same measure, in the same setting: under `O=C(NCCNc1cc(-c2cn(-c3ccccc3)nc2-c2cccc(O)c2)ccn1)Nc1cc(C(F)(F)F)cc(C(F)(F)F)c1` stands 87.2%; under `C#CCN(C)CCCOc1ccc(NC(=O)CCCCCCC(=O)NO)cc1Cl`, 13.4%.
On to `O=C(CSc1nnc(-c2ccc(Cl)cc2)n1-c1ccccc1)Nc1ccc(Cl)cc1`, for which the growth was 53.3%.
With `CN1CCN(Cc2ccc(/C=N/Nc3ccnc4cc(Cl)ccc34)cc2)CC1`, the growth was 54.7%.
In the case of `N#Cc1c(-c2cccs2)cc(-c2cnccn2)nc1SCC(=O)N/N=C/c1cccs1`, the growth was 32.1%.
In the case of `CCCCCCN1C=C/C(=C\C(=O)n2ccc3ccccc32)c2ccccc21`, the growth was 29.2%.
Still for that read-out and setting: under `CC(C)(C)Nc1nc2c(OCCc3ccccc3)cccn2c1-c1cccc(Oc2ccccc2)c1` stands 4.96% (active); under `Cn1cc(-c2nnc(N)nc2-c2c[nH]c3ccc(F)cc23)c2cc(Br)ccc21`, 12.3%.
Take `CN1CCN(c2ccc(Nc3nc(NCCCNS(=O)(=O)c4cccc(F)c4)c4sccc4n3)cc2)CC1`: the growth was 25.7%.
On to `CNC(=O)c1cc(-c2ccc(NC(=S)Nc3cccc(C(F)(F)F)c3)cc2)nc2cccnc12`, for which the growth is 80.3%.
Take `NC(N)=NS(=O)(=O)c1ccc(N=Nc2c(N)nn(-c3ccc([N+](=O)[O-])cc3[N+](=O)[O-])c2N)cc1`: the growth is 96.2%.
The same measure, in the same setting: under `N#Cc1c(-c2cccs2)cc(-c2cnccn2)nc1SCC(=O)N/N=C/c1ccncc1` stands 92.5%; under `CCN(CC)c1ccc(/C=N/NC(=O)c2ccc(NS(C)(=O)=O)cc2)cc1`, 9.25% (active); under `CCCCCC[n+]1ccc(SCC(=O)n2ccc3ccccc32)c2ccccc21`, 75.6%.
On the same count and under the same terms, in the case of `O=C(/C=C/c1cccc(F)c1)c1cccc(OCCCOc2cccc(C(=O)/C=C/c3cccc(F)c3)c2)c1` it was 10.2%; in that of `NC(=O)n1c(=O)n(-c2cccc(C(F)(F)F)c2)c(=O)c2cc(-c3ccc(F)cc3F)ccc21`, 0.6% (active).
Still for that read-out and setting: under `CCCCCc1ccc(S(=O)(=O)Nc2cc(-c3csc(N)n3)ccc2OC)cc1` stands 66.1%.
Take `COC(=O)c1cccc(NC2=CC(=O)C(C)=C(C)C2=O)c1`: the growth is 71.3%.
Still for that read-out and setting: under `O=C(/C=C/c1cccc(C(F)(F)F)c1)Nc1cccc(C(F)(F)F)c1` stands 30.9%.
